Reference: the supplement of paper PMC3334620
In all, about 33,000 sequences were measured (“E-score (-0.5 to 0.5)”: median about -0.017, highest 2% from about 0.3 on). The sample holds the highest values, similar sequences and a random draw of the others, so the mix is not that of the screen.

Biological target: T1, Sut1 (UniProt P53032)
T1 sequence: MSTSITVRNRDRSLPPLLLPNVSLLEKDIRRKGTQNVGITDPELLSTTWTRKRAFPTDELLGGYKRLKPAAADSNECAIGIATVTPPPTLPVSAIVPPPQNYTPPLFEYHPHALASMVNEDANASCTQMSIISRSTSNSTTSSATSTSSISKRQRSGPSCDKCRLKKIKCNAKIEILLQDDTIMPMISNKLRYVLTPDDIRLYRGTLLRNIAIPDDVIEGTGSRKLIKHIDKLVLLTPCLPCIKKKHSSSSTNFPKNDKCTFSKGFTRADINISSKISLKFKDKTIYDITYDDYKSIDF
Experiment: PBM E-score (8-mer binding enrichment) (E-score (-0.5 to 0.5)); higher = stronger / more preferred TF binding
Conditions: protein concentration: 200 nM; construct: GST-full length
Procedure: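 Universal 'all 10-mer' protein binding microarrays (Agilent AMADID 015681) probed with GST-tagged S. cerevisiae TFs (full-length or DBD) made by in vitro transcription/translation (PURExpress), about 100-200 nM. Bound TF was detected with fluorescent anti-GST. Each ungapped 8-mer (which stands for itself and its reverse complement) is scored by the PBM enrichment score (E-score), a modified Wilcoxon-Mann-Whitney statistic from -0.5 to +0.5, computed with the Universal PBM Analysis Suite. Scale: above 0.35 generally sequence-specific binding.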

Sequence	PBM E-score
CCTGTTTC	-0.0625
ACAACGGG	0.0387
CAACCCGG	-0.157
TCGGAGCA	0.3
CCGAAAAG	0.178
CCTCGGAC	0.412
CCGCGGAC	0.274
ATGTTGGC	-0.0785
AGGTTAGG	-0.0421
CGTGACCC	-0.111
CTCCGCAA	0.271
AAAAATAA	0.326
ATCTAGGG	-0.097
AGTCCGAA	0.49
CAAAATTC	0.308
CTGCTGTA	-0.0764
TAGTCCAA	-0.01
AACTTCTA	0.131
ATTCGGCC	-0.0211
GAGAATCA	0.0959
CAGCCTGA	-0.275
ACGGAACA	0.229
ATCCGAAT	0.32
AAACTAAT	0.292
CATGTATA	0.0763

Sequence	PBM E-score
ATGGAGTG	-0.0878
GTACGTCA	-0.0804
CAGGAGTC	0.0824
CGCTCAGC	-0.105
CGCAAACG	-0.00322
ATCCGAAC	0.213
CAGAGAAC	-0.299
GATATATA	0.247
ACGCCTCG	-0.115
CCTTCACC	-0.231
ATACGCTG	0.025
ATTCCGCC	0.214
ACACCCTA	-0.127
AGATGAGC	-0.0376
GACATCGC	-0.0981
CTATTAAA	0.0826
ATTAAGAC	0.123
CATGGCAG	-0.108
GAGAAGGA	-0.0992
GTTCCCTA	-0.238
GTCCGCAC	0.247
GCTCTGCC	-0.128
CGTGCAGA	-0.148
GTTCCGCA	0.0832
GACTCATA	0.0779

Sequence	PBM E-score
AACTTACT	0.0273
ATCTGAGC	0.113
CGCATTCC	-0.284
CCTTCCGA	0.134
GCTCGGAA	0.165
ACTGCTCC	-0.0101
ACCGATAA	0.18
CCCGGAGC	0.406
CACACGGA	0.12
CTCCGAAC	0.468
AAGAGACC	-0.0189
ACAACTCA	0.13
TGACTTAA	0.153
ACTTCGGG	0.0676
TGTGGCAA	-0.0604
CCCCGGGA	-0.0206
CAGTTGCA	-0.0927
CAATCTCG	-0.097
GTCCGGGA	0.413
ACTCGGTC	-0.072
ACCAACCC	-0.212
AACACCGC	-0.0108
CACGGAAA	0.188
GATTCCGC	0.0522
AGGTCGGC	-0.131

Sequence	PBM E-score
GATCGGAC	0.367
ACCGGACG	0.114
CCACGGAA	0.178
AATTATAC	0.308
ACCGGCAA	-0.198
CACCGGTG	0.0775
AGGGGCCC	-0.217
ACTACAAA	0.302
GGAGTAGA	0.318
GTCCGGAA	0.402
TAATCGAA	0.0525
GGAATGAA	0.166
GACCGGCA	-0.308
GCCCGGAC	0.328
CGAAATAC	0.215
GCCGGAAA	0.244
CAGACGAC	-0.213
AGAGCGCA	-0.306
CAAGCCAA	-0.059
AGTTAATC	0.16
TATATATA	0.381
GAATAAAA	0.242
CTTGGAGA	-0.00672
CCCAAACC	-0.0698
ACTTAAAA	0.307

Sequence	PBM E-score
GGAGTTAC	0.367
AACTCTGT	-0.0734
ATTCGGAA	0.262
CAAAGTAC	0.0285
ATTTCGGG	0.0466
AATGGCAA	0.0477
AATTTTAC	0.27
CATTATAC	0.151
TTAAATAA	0.259
CACTCCCG	-0.0356
CGGAATAA	0.306
ATTAACAC	0.302
GTCCCGGA	0.348
GATAACAA	0.205
AGGACTGA	-0.109
AGATGGCA	0.0507
AATACAAA	0.348
AGTGAACA	0.0388
ATTCGGAG	0.432
CAGTTGGG	-0.207
ACAACTCC	0.431
GCATCAAA	0.14
AAGAAATA	0.177
AGACCAAA	0.026
CTCCGCTA	0.301

Sequence	PBM E-score
ATTTCGGA	0.396
CCACCCAG	-0.129
TCACTCAA	0.0178
CAAGGCCC	-0.132
GTAGGCAC	-0.102
GCGAGAAA	0.0168
AAATATGT	0.317
GCACCCAC	-0.155
ATAACGGC	0.00713
GCTCCGAA	0.439
ATCGATGG	-0.0596
ATTCGGAC	0.455
GAAAGGGC	0.00203
CGAACTCA	-0.0187
CGCGACAC	0.0583
GCTCGGAC	0.365
CAGAAGGG	-0.238
CTCCGACA	0.375
AAATATTA	0.227
CGAGTCCG	0.426
AATTGAAC	0.0105
GACGGAGC	0.231
GTTTCAAA	0.212
CATGTGAC	-0.0811
CGGATAAA	0.341

Sequence	PBM E-score
ATCCGGGC	0.127
CAGTTCTA	-0.125
AGTCGGAC	0.337
AAGTTACC	0.158
ATCGACCC	0.0935
CGCTGTGA	-0.225
AATGATAA	0.299
CTGGAAAC	-0.0136
AACTTGCG	-0.0193
ATATAGAT	0.272
ACTTATAC	0.264
CCAACGGA	0.207
ACAAGTCA	-0.118
GATATATC	0.183
AGGGGTAT	-0.217
AACGGACG	0.0275
ATAACTCG	0.149
GGATAAAA	0.252
AGAAGCCC	0.167
AGGATAAT	0.113
TGAATACA	0.241
ATCCGGAG	0.414
CTCCGCAG	0.364
AAGCTCCT	-0.112
CAAGTCAG	-0.0539

Sequence	PBM E-score
CTACCAGC	-0.212
ACTCCTAT	0.0886
ATTTAACG	0.298
ATAAATAA	0.321
CGACGGAA	0.116
ATGATAAA	0.233
GCGGCCCA	0.00935
CTGAGCGA	-0.162
ATTATATC	0.262
TAAATAGA	0.0796
GCACCGTA	0.0972
GATAATTA	0.216
AACTCGCT	0.0435
ATTCCGTA	0.296
AACCTTGA	0.116
GTTTGGTA	0.178
AAGAGATC	-0.168
GACCGGGC	-0.0226
CGCGGAGC	0.26
CTCTTAAC	0.042
ATTAGATC	0.0421
ATGGCCTA	-0.0487
CGAGGGTC	-0.194
AGCTATCA	-0.0476
CTCGGAAG	0.174

Sequence	PBM E-score
TCCGAAAA	0.353
ACCCAAAT	0.00677
ATCCTCCA	-0.0869
AGTTTACA	0.106
AACTCGGG	-0.135
CTGCGGAA	-0.0948
GCGCCCGA	-0.17
AGGCCATC	-0.149
ATGAACTA	0.216
TCGGAACA	0.303
AAAAGTCT	0.102
AAAAGTCC	0.394
TATCGGAA	0.26
CCCGTCCA	-0.198
TACGCGTA	-0.0808
CCGGGCCG	0.155
GGGAAATA	0.0403
CGGGGTTA	0.382
ATGGAGAA	0.108
GAGTCGGA	0.324
GCTCCGGA	0.442
CAAATTAA	0.189
CGCCGGTC	-0.0721
ACTGCTTA	0.0551
CATAGGGA	-0.0219

Sequence	PBM E-score
CCAGTAGA	-0.112
ACGGACTC	0.393
GGGACCAA	-0.115
AGTGGCAT	-0.231
AGCCCGGA	0.341
CTGTAATA	0.218
ATTCAGGA	0.0993
CGCCCGGA	0.361
CGCCATTA	0.0246
CAGCTCCA	-0.0491
AAAAAAAC	0.159
CTTAATAA	0.217
GGATCGGA	0.277
CGGAGACC	0.315
AATTGCAG	0.0512
ATGTAATA	0.307
GATACGGC	-0.104
GGAGTCTA	0.182
ATCAGTTA	0.204
ATTATAAT	0.378
GCCGGAGC	0.284
TGGCAGAA	-0.0838
CACCGGAG	0.437
GAAACTTA	0.307
AATTATAA	0.335

Sequence	PBM E-score
CTCAGGAC	-0.127
TCTCCGAA	0.446
AATCTCCG	0.454
GTGATTCA	-0.119
CCGATAAG	0.111
TCCGAGAA	0.407
ATTATTTC	0.306
TACACCCA	0.036
ATTGAGTG	0.0241
GGTCCGAC	0.24
ACATATAC	0.088
AGGAGTGC	-0.143
AATAAATA	0.374
AGGAGTAC	-0.106
TCCGATAA	0.387
GGGACTGA	-0.185
GGGCTACC	-0.227
CAGGTCAC	-0.398
ATCCCGGG	-0.07
TAACAGGA	0.0331
AAGTGTCC	0.0158
CTTCGCTA	-0.0699
TAAGAATA	-0.086
ACCCCGAC	0.273
GGCAGAAA	0.0918

Sequence	PBM E-score
ACTAATCA	0.139
ACCGGACC	0.364
CGGATGCA	-0.0215
ATGCACGG	-0.114
ACGGAGGA	0.0201
CGCTCCGC	0.0358
CGTCCGAC	-0.14
AAAATAGC	0.0485
ATCACGGC	0.0173
GCTTAAGA	0.00411
TAATATGA	0.315
ATCCTAAG	-0.175
GTCCGCTA	0.258
ACCACCGT	-0.0843
ATCCGACC	0.00218
CCAAGAAA	0.241
GAACCGGC	-0.0738
ATCCGTTC	0.147
ATACTCCG	0.487
AGCCTCAG	-0.139
AATGTGCT	0.0947
GTAATCGA	0.0961
TATGAACA	0.0917
GAGCTGAA	0.01
TCCTCCGA	0.0213

Sequence	PBM E-score
GTTTCCGA	0.332
AACCGGAG	0.43
CGACTTCA	0.136
CCGGACCA	0.241
CTCTCACA	0.0236
AGACTCCC	-0.319
CGCCGATA	-0.197
ATAATTAT	0.39
AGAGAGCG	-0.0777
AATCCCAG	0.0474
CTCCAAAG	0.0263
GCATCGTA	-0.0143
CCGACTCC	0.321
CCGGAGCG	0.234
CATGTCCC	-0.1
TATATAAA	0.248
AAAAGATG	0.0556
CTCGGACA	0.354
AATCACGT	-0.0474
GCTATCAA	0.119
CTCTCGAA	-0.282
GAACTTTA	0.145
GCGGAGCA	0.152
AAATATAA	0.273
TGCTTCAA	0.0485

Sequence	PBM E-score
CAATATTA	0.296
AACCGGAT	0.222
CATAACGC	-0.00576
ATTGCAAT	0.0774
ACTTGCCT	-0.0394
CCCGGATA	0.123
GTAACGGA	0.329
GAGTTAAA	0.13
CAAGATTA	0.132
ACTCCCTG	-0.173
ATTGAAAT	0.311
GAAACTGA	-0.0944
ATTGACCG	0.0305
ATGAGACA	-0.0116
CTCATCCA	-0.124
AAGCCTAG	-0.183
AGACGGAA	0.0433
AAGAGCGG	0.0491
ACGGAGTA	0.473
CTGCCAAA	-0.0297
CTTTCGTA	0.0877
GCCGATAA	0.00363
